Screening results deposited in PubChem by several laboratories.
FadD28 FP inh: M. tuberculosis FadD28 bisubstrate binding inhibition | FadD28 bisubstrate probe binding, fluorescence polarization | inhibition, % at 12.5 µM | hit rate 0.22% among 360,000 | AID 588549; in the data active means inhibition above about 8.5%, passing the limit was not always enough; inconclusive means no clear call, values can overlap the other calls
Mtb bLac sens: beta-lactam sensitization of Mtb H37Rv; inhibition, % at 25 µM; hit rate 0.27% among 330,000; M. tuberculosis H37Rv growth with meropenem, percent inhibition; call rule not given here;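 further: growth measured after seven days incubation then overnight dye step; 0% = bacteria only wells and 100% = bacteria with antibiotic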
UGM FP inh: blocks M. tuberculosis UGM enzyme; P9WIQ1; purified UGM, fluorescence polarization probe displacement; inhibition, % at 10 µM; hit rate 0.06% among 320,000; in the data active means inhibition above about 10%, passing the limit was not always enough; inconclusive means no clear call, values can overlap the other calls
Target sequence (P9WIQ1 whole entry, looked up): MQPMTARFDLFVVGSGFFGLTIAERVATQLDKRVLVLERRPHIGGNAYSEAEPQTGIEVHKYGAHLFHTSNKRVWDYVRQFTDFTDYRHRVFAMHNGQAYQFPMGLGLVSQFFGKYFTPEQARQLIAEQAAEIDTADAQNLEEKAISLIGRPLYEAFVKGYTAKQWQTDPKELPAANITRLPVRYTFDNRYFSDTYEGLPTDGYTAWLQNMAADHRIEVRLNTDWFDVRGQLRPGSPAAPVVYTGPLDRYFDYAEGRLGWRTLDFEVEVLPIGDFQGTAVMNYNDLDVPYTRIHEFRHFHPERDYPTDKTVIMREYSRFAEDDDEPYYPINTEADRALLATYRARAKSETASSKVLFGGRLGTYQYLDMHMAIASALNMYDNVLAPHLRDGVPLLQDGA
Y pestis TopoI: inhibitors of Yersinia pestis topoisomerase I; Y. pestis Topo-I cleavage product accumulation, plate reader; activity, % at 10 µM; hit rate 0.064% among 360,000; in the data active means activity above about 50%, passing the limit was not always enough; inconclusive means no clear call, values can overlap the other calls
PfHsp40 yeast: restores yeast growth despite PfHsp40 toxicity | growth rescue, % at 12.5 µM | AID 504582 | S. cerevisiae expressing PfHsp40, growth rescue, ATP luminescence | hit rate 0.68% among 340,000; in the data active means growth rescue above about 28%, passing the limit was not always enough; inconclusive means no clear call, values can overlap the other calls;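 further: yeast W303a lacking pdr1 and pdr3 grown in galactose medium; growth measured after three days at 30 °C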
Rv3671c inh: Rv3671c (M. tuberculosis) protease inhibition; P9WHR9; inhibition, % at 5.96 µM; hit rate 0.048% among 320,000; AID 2606; in the data active means inhibition above about 38%;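 further: extracellular domain of Rv3671c used as enzyme; 0% = enzyme with DMSO and 100% = no enzyme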
Starred values were filed as active, the others as inactive; u = inconclusive; x = no result shown. Hits are enriched below; roughly 0.98% of the tested compounds scored in any of these assays.

SMILES	FadD28 FP inh	Mtb bLac sens	UGM FP inh	Y pestis TopoI	PfHsp40 yeast	Rv3671c inh
COc1ccccc1Cn1c(C)c(C(=O)NCCC#N)sc1=O	-2	x	x	2	x	x
COC(=O)C1=C(C(=O)OC)C2OC1c1cc3ccccc3cc12	-2	x	x	26	71*	x
CCC(=O)NC(c1ccco1)c1cc(Cl)c2cccnc2c1O (configuration not stated)	-2	-4	1	2	277*	12
COc1ccc(-c2cn[nH]c2-c2ccc(OC)cc2O)cc1	-4	3	-2	-6	6	-3
COc1ccc2[nH]c(C(=O)NCc3ccccc3)cc2c1	0	-5	3	-10	-1	-9
Cc1ccc(NC(=O)c2cc3nc(C)cc(C)n3n2)cc1	-3	4	x	2	47*	2
O=C(O)c1ccc2c(c1)C1C=CCC1C(c1ccncc1)N2 (configuration not stated)	0	-2	0	-1	-1	-2
CC(C)(C)c1ccc(C(=O)NCCC(=O)NCc2ccc(F)cc2)cc1	-1	x	x	5	x	x
Nc1c(Cl)cc(-c2[nH]c3cc(C(=O)NCCO)ccc3c(=O)c2O)cc1Cl	-6	2	-2	-16	43*	26
CCCCCCOC(=O)CCn1[nH]c(=O)c2ccccc2c1=O	2	-7	2	-10	136*	5
O=C(Cc1cccs1)Nc1cccc(-c2nc3cc4ccccc4cc3[nH]2)c1	-3	71	-1	-5	77*	-347
N#CC(C#N)=C(N)/C(C#N)=C/c1cc(O)c(O)c(O)c1	13*	4	-1	-9	0	4
CC(C)(C)c1ccc(OCCn2nc(C(=O)O)c3ccccc3c2=O)cc1	-6	3	1	72*	7	-13
CCc1noc(C)c1C(=O)Nc1ccc(Cl)c(S(=O)(=O)N2CCCCC2)c1	-2	-12	-1	15	2	4
Cc1ccc(-c2nc3ccc([N+](=O)[O-])cc3[nH]2)cc1	-8	9	1	-14	111*	-3
Cc1cc(C(=O)Cn2cncn2)c(C)n1CCc1ccc(F)cc1	-6	62	1	-2	-2	0
CC12CCC(=O)C=C1CCC1C2CCC2(C)C(O)CCC12 (configuration not stated)	-3	-1	0	1	-1	6
Cc1ccc(NS(=O)(=O)c2cc([N+](=O)[O-])ccc2NNC(=S)Nc2cccc(Cl)c2)c(C)c1	8.6*	6	-3	-36	24	-25
FC(F)(F)c1cc(CCN2C(=S)NC[C@@H]2Cc2ccccc2)cc(C(F)(F)F)c1	-2	-1	1	40	48*	-3
COc1ccc(C2/C=C\CN(C(=O)Nc3ccc(C(F)(F)F)cc3)CC(=O)N2Cc2ccc(F)cc2)cc1 (configuration not stated)	-3	99	-2	8	93*	-40
CC1(C)CC(=O)C(C(=O)Cc2ccccc2[N+](=O)[O-])C(=O)C1	-1	2	-1	5	29*	-14
COc1cc(C)ccc1S(=O)(=O)NC(=O)C1(C)CCN1C(=O)c1ccc(C2CCCCC2)cc1 (configuration not stated)	0	x	x	14	x	x
Cc1ccc(C=NNc2ccc([N+](=O)[O-])cn2)cc1	-1	x	x	-9	36*	x
CC(=O)Oc1ccccc1Cn1c(C)c(C(=O)NCc2cccc(Cl)c2)sc1=O	-1	x	x	-4	x	x
Cc1cccc(C)c1OCC(=O)NC1CC1	-2	-5	-6	10	-2	2
SMILES	FadD28 FP inh	Mtb bLac sens	UGM FP inh	Y pestis TopoI	PfHsp40 yeast	Rv3671c inh
CCOc1ccc(Br)cc1C(=O)N/N=C/c1c[nH]c2ccccc12	0	6	2	3	0	-8
COc1ccc(-c2coc3cc(O)cc(O)c3c2=O)cc1	-1	11	-2	1	199*	1
O=C(COc1ccccc1)Nc1ccc(CN2CCCCC2)cc1	16*	-8	-3	-5	0	-4
Cc1cc(S(N)(=O)=O)ccc1N=Cc1c(O)n(-c2ccccc2)c(=O)[nH]c1=O	-2	-5	-4	4	-1	-2
O=c1c2cc(Cl)ccc2nc(-c2ccccc2)n1O	-2	36	-1	-4	195*	6
CC(N)=Nc1ccc([N+](=O)[O-])cc1	-4	4	14*	-4	-1	-2
CCCNC(=O)C1(C)CCN(Cc2ccc(C(=O)OCC)cc2)C1 (configuration not stated)	-4	x	x	-4	x	x
CSc1ccc(CN(C)C(=O)c2cc(=O)c3ccccc3o2)cc1	-5	5	0	28	0	3
O=C(Nc1ccc(F)c(Cl)c1)c1cc(C2CCCCN2C(=O)c2ccccc2)on1 (configuration not stated)	-5	x	x	8	x	x
CCOc1ccc(NC(=S)Nc2cc(-c3ccccc3)[nH]n2)cc1	-28	96	2	3	106*	-27
COc1ccc(C2CC(c3ccccc3)=NN2C(=O)COC(=O)c2cccc(S(=O)(=O)N3CCOCC3)c2)cc1 (configuration not stated)	-1	0	1	60*	2	-11
CCn1c(SCC(=O)Nc2oc(-c3ccccc3)c(-c3ccccc3)c2C#N)nnc1-c1ccco1	0	3	-1	28	-2	-15
COc1cc2c3nnc(-c4ccccc4)c-3cn(Cc3ccc(F)cc3)c2cc1OC	-7	62	5	16	0	-4
N#C/C(=C/c1ccc(O)c(O)c1)c1nc2ccccc2[nH]1	12*	2	-3	-13	0	8
O=Cc1ccc(F)c([B-](F)(F)F)c1	1	x	x	4	0	x
CCOC(=O)c1cccc(NC(=O)/C=C/c2cccc([N+](=O)[O-])c2)c1	-4	-1	-2	5	1	-12
COc1ccc(-c2csc(/C(C#N)=C\c3ccc(O)c([N+](=O)[O-])c3)n2)cc1OC	9.5*	96	0	-15	0	-3
CCOC(=O)C1=C(C)N=c2sc(=Cc3ccc(OCC(=O)O)cc3)c(=O)n2C1c1ccc(SC)cc1 (configuration not stated)	-15	x	x	13	x	x
CSc1ncc(Cl)c(C(=O)Nc2nnc(SC/C=C/c3ccccc3)s2)n1	15*	17	0	4	2	-8
NC(Cc1ccc(C(F)(F)F)cc1)c1csc(NC(=O)NCCc2ccccc2)n1 (configuration not stated)	-10	x	x	1	x	x
COc1cc(OC)c(C(=O)Nc2ccncc2)cc1OC	2	0	2	-1	19	4
C=CCNc1ncnc2c1ncn2[C@H]1CN(CCN2CCOCC2)C[C@@H](CO)O1	0	x	x	-3	x	x
CCOC(=O)c1cnc(-n2nc(C)cc2C)nc1NC	1	89	1	8	0	-2
O=C(Cc1ccc(Cl)cc1)Nc1cccnc1Cl	-4	x	x	7	x	x
COc1ccc(-c2cc(-c3ccccc3)n[nH]2)c(O)c1	-8	40	0	-5	80*	2
Nc1c(Cl)ncnc1N/N=C/c1ccc2ccccc2n1	0	37	1	-3	503*	12
C=CCC1c2cccc(C(=O)O)c2C(=O)N1c1cccc(C)c1 (configuration not stated)	-4	7	1	7	159*	-9
O=S(=O)(NC1CC2CCC1C2)c1ccc2c(c1)OCCO2 (configuration not stated)	-1	-5	0	5	0	-3
